Experimental data as given in the supplement of paper PMC9135407.
Counter-ions that a name gives are not always drawn.

Each molecule was assayed on primary human hepatic stellate cells (donor 1) (assay: ACTA2 mRNA fold change vs DMSO (normalised to PSMB2); higher = more ACTA2 expression). Conditions: 48 h.
Method: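 Secondary qRT-PCR screen in primary human HSCs (donor 1), 384-well plates, with compounds dispensed in quadruplicate and incubated for 48 h. Cells-to-CT lysates were used for multiplexed TaqMan qPCR of ACTA2 or COL1A1 with PSMB2 as reference. Fold changes versus DMSO come from a linear model (Ct_gene ~ Ct_PSMB2 + plate + chemical). A hit is defined as COL1A1 and ACTA2 FC <0.5 (FDR <0.05) with PSMB2 between 0.2 and 2.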
With `CCN(CC)CCCCNc1ncc2cc(-c3c(Cl)cccc3Cl)c(NC(=O)NC(C)(C)C)nc2n1` (33.3333 µM) the “ACTA2 mRNA fold change” value was 0.196.
In the case of `CCN(CC)CCNC(=O)c1c(C)[nH]c(/C=C2\C(=O)Nc3ccc(F)cc32)c1C` (6.66667 µM), the “ACTA2 mRNA fold change” value is reported as 1.2.
In the case of `C[C@]12CC[C@H](O)CC1=CC[C@@H]1[C@@H]2CC[C@]2(C)C(n3cnc4ccccc43)=CC[C@@H]12` [Galeterone] (33.3333 µM), the “ACTA2 mRNA fold change” value is reported as 0.0205.
`CN1CCCN(C(c2ccccc2)c2ccc(Cl)cc2)CC1` (stereo not given) [Homochlorcyclizine dihydrochloride] (33.3333 µM) was tested, and the “ACTA2 mRNA fold change” value was 0.0102.
In the case of `NC[C@@H]1O[C@H](C23CC4CC(CC(C4)C2)C3)Cc2c1ccc(O)c2O` (33.3333 µM), the “ACTA2 mRNA fold change” value is reported as 0.309.
For `CNC(=O)[C@@H](Cc1ccccc1)N(C)C(=O)[C@@H](Cc1ccc2ccccc2c1)N(C)C(=O)/C=C/CC(C)(C)N` [Tabimorelin] (33.3333 µM), the “ACTA2 mRNA fold change” value was 0.46.
In the case of `CCN(CC)CC#CCOC(=O)C(O)(c1ccccc1)C1CCCCC1` (stereo not given) [Oxybutynin chloride] (16.9333 µM), the “ACTA2 mRNA fold change” value is reported as 1.09.
In the case of `COc1ccccc1OCCNCC(O)COc1cccc2[nH]c3ccccc3c12` (stereo not given) [Carvedilol] (33.3333 µM), the “ACTA2 mRNA fold change” value is reported as 0.0773.
In the case of `Nc1ccc(C(=O)Nc2cccc(-c3nc(N4CCOCC4)c4oc5ncccc5c4n3)c2)cn1` (6.66667 µM), the “ACTA2 mRNA fold change” value is reported as 1.8.
In the case of `CC[C@@H]1C(=O)N(C)c2cnc(Nc3ccc(C(=O)NC4CCN(C)CC4)cc3OC)nc2N1C1CCCC1` (33.3333 µM), the “ACTA2 mRNA fold change” value is reported as 0.158.
With `Cc1ccc(S(=O)(=O)/C=C/C#N)cc1` (33.3333 µM) the “ACTA2 mRNA fold change” value was 0.24.
`CNCc1ccc(-c2[nH]c3cc(F)cc4c3c2CCNC4=O)cc1` (33.3333 µM) was tested, and the “ACTA2 mRNA fold change” value was 0.864.
`c1cc(OCCN2CCCCC2)cc(-c2n[nH]c3ccc(-c4nnc[nH]4)cc23)c1` (33.3333 µM) was tested, and the “ACTA2 mRNA fold change” value was 0.0437.
For `O=C1NCN(c2ccccc2)C12CCN(CCCC(c1ccc(F)cc1)c1ccc(F)cc1)CC2` [Fluspirilene] (14.0333 µM), the “ACTA2 mRNA fold change” value was 1.03.
`Clc1ccccc1CNCC1CCC(CNCc2ccccc2Cl)CC1` (stereo not given) (33.3333 µM) was tested, and the “ACTA2 mRNA fold change” value was 0.0214.
For `CC[C@]1(O)C[C@@H]2CN(CCc3c([nH]c4ccccc34)[C@@](C(=O)OC)(c3cc4c(cc3OC)N(C)[C@H]3[C@@](O)(C(=O)OC)[C@H](OC(C)=O)[C@]5(CC)C=CCN6CC[C@]43[C@@H]65)C2)C1` [Vinblastine sulfate] (33.3333 µM), the “ACTA2 mRNA fold change” value was 0.02.
With `CNCc1ccc(-c2cc(-c3nc(-c4ccc(S(=O)(=O)C(C)C)cc4)cnc3N)on2)cc1` (11.1 µM) the “ACTA2 mRNA fold change” value was 0.0206.
For `Cc1[nH]c(/C=C2\C(=O)Nc3ccc(S(=O)(=O)N(C)c4cccc(Cl)c4)cc32)c(C)c1C(=O)N1CCN(C)CC1` (33.3333 µM), the “ACTA2 mRNA fold change” value was 0.425.
With `CN(C)Cc1c(C(=O)NCCOc2ccc(C(=O)NO)cc2)oc2ccccc12` (33.3333 µM) the “ACTA2 mRNA fold change” value was 0.00935.
In the case of `COc1cc2nc(N3CCCN(C)CC3)nc(NC3CCN(Cc4ccccc4)CC3)c2cc1OC` (3.33333 µM), the “ACTA2 mRNA fold change” value is reported as 0.0176.
`CCCCc1oc2ccccc2c1C(=O)c1cc(I)c(OCCN(CC)CC)c(I)c1` (33.3333 µM) was tested, and the “ACTA2 mRNA fold change” value was 0.0284.
`COC(=O)C[C@](O)(CCCC(C)(C)O)C(=O)O[C@@H]1C(OC)=C[C@]23CCCN2CCc2cc4c(cc2[C@H]13)OCO4` [Homoharringtonine] (33.3333 µM) was tested, and the “ACTA2 mRNA fold change” value was 0.0673.
With `N=C(N)SCCc1ccc(OCc2ccc([N+](=O)[O-])cc2)cc1` [KB-R7943 mesylate] (33.3333 µM) the “ACTA2 mRNA fold change” value was 0.0804.
With `CNc1nccc(-c2cccnc2Oc2cc(C(=O)Nc3cccc(C(F)(F)F)c3)ccc2C)n1` (33.3333 µM) the “ACTA2 mRNA fold change” value was 0.569.
In the case of `CCCSc1ccc2[nH]c(NC(=O)OC)nc2c1` [Albendazole] (33.3333 µM), the “ACTA2 mRNA fold change” value is reported as 0.173.
`CCN(CC)CCOc1ccc(Cc2ccccc2)cc1` [DPPE fumarate] (33.3333 µM) was tested, and the “ACTA2 mRNA fold change” value was 0.397.
With `C[C@@H](Oc1cc(-c2cnn(C3CCNCC3)c2)cnc1N)c1c(Cl)ccc(F)c1Cl` (11.1 µM) the “ACTA2 mRNA fold change” value was 0.15.
With `Cc1ccc(NC(=O)C(C)C)cc1C1CCN(Cc2ccc(Oc3ccc(F)c(F)c3)cc2)CC1` (33.3333 µM) the “ACTA2 mRNA fold change” value was 0.0197.
`Clc1ccc(C2(c3ccc(-c4cn[nH]c4)cc3)CCNCC2)cc1` (33.3333 µM) was tested, and the “ACTA2 mRNA fold change” value was 0.0459.
With `c1ccc2c(NCCCCCCCNc3c4c(nc5ccccc35)CCCC4)c3c(nc2c1)CCCC3` [bis(7)-Tacrine] (3.33333 µM) the “ACTA2 mRNA fold change” value was 0.0296.
In the case of `CCOC(=O)C1=C(COCCN)NC(C)=C(C(=O)OC)C1c1ccccc1Cl` (stereo not given) (33.3333 µM), the “ACTA2 mRNA fold change” value is reported as 0.084.
In the case of `CC(C)c1cc(-c2n[nH]c(=O)n2-c2ccc3c(ccn3C)c2)c(O)cc1O` [Ganetespib (STA-9090)] (33.3333 µM), the “ACTA2 mRNA fold change” value is reported as 0.605.
With `CN(C)C/C=C(/c1ccc(Br)cc1)c1cccnc1` [Zimelidine dihydrochloride] (11.1 µM) the “ACTA2 mRNA fold change” value was 0.452.
For `CN1CCN(Cc2ccc(-c3cnc4[nH]cc(-c5ccc6[nH]ccc6c5)c4c3)cc2)CC1` (6.66667 µM), the “ACTA2 mRNA fold change” value was 0.042.
`Cc1cc(C(=O)Nc2cc(Nc3ccc4c(/C=C/c5ccccn5)n[nH]c4c3)ccc2F)n(C)n1` (33.3333 µM) was tested, and the “ACTA2 mRNA fold change” value was 0.469.
`CCNC(=O)c1noc(-c2cc(C(C)C)c(O)cc2O)c1-c1ccc(CN2CCOCC2)cc1` (11.1 µM) was tested, and the “ACTA2 mRNA fold change” value was 1.19.
`O=C(Nc1ncc(SCCN2CCCC2)s1)[C@]1(c2ccc(S(=O)(=O)C3CC3)cc2)C[C@H]1C1CCCCC1` (11.1 µM) was tested, and the “ACTA2 mRNA fold change” value was 0.00928.
For `CNCc1ccc(C)c(NC(=O)c2ccc(Nc3nc(-c4ccccc4)c4ccccc4n3)cc2)c1` (33.3333 µM), the “ACTA2 mRNA fold change” value was 0.0244.
With `O=C1NC(=O)/C(=C/c2ccc(-c3ccc(F)cc3O)o2)S1` (33.3333 µM) the “ACTA2 mRNA fold change” value was 0.0492.
With `CN1CCN(C2=Cc3ccccc3Oc3ccc(Cl)cc32)CC1` (33.3333 µM) the “ACTA2 mRNA fold change” value was 0.196.
